Laboratory results as given in PubChem BioAssay (Tox21).
Unmarked numbers belong to inactive results. Records with an inconclusive call do not appear. Where a call stands in place of a potency, no number is given. Activity calls are given as the source filed them. Unless noted, calls come from the whole dose curve.

Tests used:
[1] = Nuclear factor erythroid 2-related factor 2/antioxidant responsive element (Nrf2/ARE) small molecule agonists: qHTS cell viability counter screen in human keratinocytes (AID 1919968; active = well fitted curve in the direction sought with a large enough effect in the repeat runs; an effect the other way counts as inactive or inconclusive; note: nearly all actives have a fitted effect of over 55% in size; note: potency is the fitted concentration of half-maximal effect)
How it was run: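 Stably transfected HaCaT (KeratinoSens), 1,500/well. Test agents in DMSO were applied for 23 h, 37 C/5% CO2. CellTiter-Fluor was incubated 1 h before the fluorescence read.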

[2] = Nuclear factor erythroid 2-related factor 2/antioxidant responsive element (Nrf2/ARE) small molecule agonists: luciferase reporter gene qHTS assay in human keratinocytes (AID 1919969); note: nearly all actives have a fitted effect of over 35% in size; note: potency is the fitted concentration of half-maximal effect
[3] = molecular target: Gonadotropin-releasing hormone receptor (Homo sapiens) (UniProt P30968); test: Human gonadotropin-releasing hormone receptor (GnRHR) small molecule agonists, calcium flux assay in GnRHR-HEK293 cells (AID 1920063); note: nearly all actives have a fitted effect of over 35% in size; note: potency is the fitted concentration of half-maximal effect
Gonadotropin-releasing hormone receptor (Homo sapiens), sequence (P30968 whole entry, looked up): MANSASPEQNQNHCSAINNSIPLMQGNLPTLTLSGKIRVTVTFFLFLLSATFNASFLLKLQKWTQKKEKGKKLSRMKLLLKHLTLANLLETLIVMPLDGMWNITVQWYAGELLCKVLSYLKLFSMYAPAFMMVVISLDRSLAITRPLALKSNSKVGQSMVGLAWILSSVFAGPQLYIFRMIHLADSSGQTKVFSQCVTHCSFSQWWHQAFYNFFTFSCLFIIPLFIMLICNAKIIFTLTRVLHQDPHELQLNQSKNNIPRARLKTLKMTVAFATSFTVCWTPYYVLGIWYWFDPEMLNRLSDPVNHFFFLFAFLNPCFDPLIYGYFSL
How it was run: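 Stable human GnRHR HEK293 line. 18 h plating, then calcium dye for 1 h at 37 C. Agonist-mode compound addition from DMSO stocks; fluorescence monitored 3 min.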

[4] = molecular target: KiSS-1 receptor (Homo sapiens) (UniProt Q969F8); test: Human kisspeptin (KISS1R) small molecule agonists, calcium flux assay in KISS1R-HEK293 cells (AID 1920064; active = well fitted curve in the direction sought with a large enough effect in the repeat runs; an effect the other way counts as inactive or inconclusive)
KiSS-1 receptor (Homo sapiens), sequence (Q969F8 whole entry, looked up): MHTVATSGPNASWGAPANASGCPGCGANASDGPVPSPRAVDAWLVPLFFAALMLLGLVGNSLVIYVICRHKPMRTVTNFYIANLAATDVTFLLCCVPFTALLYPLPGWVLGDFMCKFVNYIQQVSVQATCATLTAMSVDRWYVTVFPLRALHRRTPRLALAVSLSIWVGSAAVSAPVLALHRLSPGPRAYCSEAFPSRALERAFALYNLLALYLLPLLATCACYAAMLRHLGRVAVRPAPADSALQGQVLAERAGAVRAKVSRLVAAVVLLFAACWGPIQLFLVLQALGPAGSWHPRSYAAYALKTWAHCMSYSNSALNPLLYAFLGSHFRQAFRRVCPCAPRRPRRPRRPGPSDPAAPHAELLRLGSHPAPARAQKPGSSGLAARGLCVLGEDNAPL
How it was run: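 After overnight (18 h) culture at 37 C/5% CO2, human KISS1R-HEK293 cells received calcium dye for 1 h, then test compound; emission at 540 nm (excitation 480 nm) was tracked for 3 min.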

[5] = G protein-coupled receptor (GPCR) small molecule agonists, calcium flux assay: HEK293 wild type cell line counter screen (AID 1920065)
How it was run: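 Following 18 h incubation at 37 C/5% CO2, plates got calcium dye for 1 h; compounds, ATP or DMSO were then pinned in and fluorescence followed kinetically (480/540 nm).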

[6] = p53 small molecule agonists, cell-based qHTS assay with human liver microsomes (AID 1963577);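 note: p53 response element beta-lactamase reporter cells with liver microsomes plus NADPH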
How it was run: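 HLM-supplemented p53RE-bla reporter assay: 16 h compound exposure at 37 C, microsomes and NADPH each 0.5 mg/mL final, read by fluorescence intensity.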

[7] = p53 small molecule agonists, cell-based qHTS assay with rat liver microsomes (AID 1963578)
How it was run: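 Quantitative HTS of the Tox21 10K library: p53RE-bla cells, rat liver microsomes plus NADPH at 0.5 mg/mL final each, 16 h at 37 C, beta-lactamase fluorescence detection.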

[8] = p53 small molecule agonists, cell-based qHTS assay with human liver microsomes: qHTS cell viability counter screen (AID 1963579); note: nearly all actives have a fitted effect of over 45% in size
How it was run: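 Viability of p53RE-bla cells is measured as CellTiter-Glo luminescence following a 16 h, 37 C incubation with compound, liver microsomes from human donors and NADPH.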

[9] = p53 small molecule agonists, cell-based qHTS assay with rat liver microsomes: qHTS cell viability counter screen (AID 1963580); note: nearly all actives have a fitted effect of over 45% in size
How it was run: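 Rat liver microsome (0.5 mg/mL final) and NADPH (0.5 mg/mL final) co-incubation with compounds for 16 h at 37 C on HCT-116 p53RE-bla cells; cytotoxicity taken from intracellular ATP luminescence.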

[10] = p53 small molecule agonists, cell-based qHTS assay: qHTS cell viability counter screen (AID 1963581); note: nearly all actives have a fitted effect of over 45% in size; note: potency is the fitted concentration of half-maximal effect
How it was run: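 qHTS counter screen: 16 h compound exposure at 37 C of p53RE-bla HCT-116 cells (4,000 per well, seeded 5 h prior), cell viability by ATP luminescence.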

[11] = p53 small molecule agonists, cell-based qHTS assay (AID 1963582; active = well fitted activation curve with a large enough effect in the signal ratio in the repeat runs, not every such curve was filed as active; the % refers to the signal ratio)
How it was run: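 Measured: fluorescence from cleaved LiveBLAzer substrate. System: p53RE-bla cells, 16 h compound treatment at 37 C, 2 h substrate step at room temperature.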

[12] = molecular target: Muscarinic acetylcholine receptor M1 (Homo sapiens) (UniProt P11229); test: Cholinergic receptor muscarinic 1 (CHRM1) small molecule antagonists, cell-based qHTS assay (AID 1963588); note: nearly all actives have a fitted effect of over 40% in size; note: potency is the fitted concentration of half-maximal effect
Muscarinic acetylcholine receptor M1 (Homo sapiens), sequence (P11229 whole entry, looked up): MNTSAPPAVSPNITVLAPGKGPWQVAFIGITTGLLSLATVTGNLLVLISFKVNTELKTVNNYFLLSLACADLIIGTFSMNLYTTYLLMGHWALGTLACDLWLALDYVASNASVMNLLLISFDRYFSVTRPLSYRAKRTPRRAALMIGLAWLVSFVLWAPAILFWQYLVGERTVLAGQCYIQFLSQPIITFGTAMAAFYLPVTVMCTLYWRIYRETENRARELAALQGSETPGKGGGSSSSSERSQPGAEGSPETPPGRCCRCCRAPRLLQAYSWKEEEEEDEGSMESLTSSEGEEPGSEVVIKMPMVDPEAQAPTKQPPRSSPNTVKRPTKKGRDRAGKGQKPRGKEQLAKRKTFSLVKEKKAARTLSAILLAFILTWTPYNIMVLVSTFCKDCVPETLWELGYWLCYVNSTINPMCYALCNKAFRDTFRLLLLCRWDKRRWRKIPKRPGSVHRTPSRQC
How it was run: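 Compounds were tested at 15 concentrations in three independent runs. Dye-loaded CHRM1-CHO cells were exposed 5 min at room temperature before stimulation by acetylcholine added at 50nM. Intracellular calcium was read kinetically on FDSS for 3 min.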

[13] = molecular target: Muscarinic acetylcholine receptor M1 (Homo sapiens) (UniProt P11229); test: Cholinergic receptor muscarinic 1 (CHRM1) small molecule agonists, cell-based qHTS assay (AID 1963589); note: nearly all actives have a fitted effect of over 35% in size
How it was run: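 Kinetic fluorescence (1 s intervals) of calcium-sensitive dye in human M1 CHO cells after compound addition; cells pre-incubated 18 h at 37 C/5% CO2 and dye-loaded 1 h.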

[14] = molecular target: D(2) dopamine receptor (Homo sapiens) (UniProt P14416); test: Dopamine D2 receptor (DRD2) small molecule antagonists, cell-based qHTS assay (AID 1963595; active = well fitted inhibition curve with a large enough effect in the signal ratio in the repeat runs, with a control signal flat; the % refers to the signal ratio)
D(2) dopamine receptor (Homo sapiens), sequence (P14416 whole entry, looked up): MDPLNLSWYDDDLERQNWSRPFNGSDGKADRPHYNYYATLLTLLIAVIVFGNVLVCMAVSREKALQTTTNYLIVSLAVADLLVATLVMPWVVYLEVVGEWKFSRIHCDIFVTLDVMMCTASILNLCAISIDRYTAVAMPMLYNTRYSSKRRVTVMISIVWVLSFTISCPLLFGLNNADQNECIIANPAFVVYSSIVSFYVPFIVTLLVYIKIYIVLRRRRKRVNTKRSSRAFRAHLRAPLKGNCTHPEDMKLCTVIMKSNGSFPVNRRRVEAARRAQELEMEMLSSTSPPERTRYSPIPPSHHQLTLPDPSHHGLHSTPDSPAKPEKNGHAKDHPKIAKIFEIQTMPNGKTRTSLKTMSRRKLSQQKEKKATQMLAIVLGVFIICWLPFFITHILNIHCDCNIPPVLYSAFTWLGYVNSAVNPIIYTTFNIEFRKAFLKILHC
How it was run: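 Antagonism was scored as restored cAMP in HEK293-DRD2 cells. These cells were stimulated with 200 nM NKH477 and 12 nM quinpirole for 30 min at room temperature, in the presence of 0.1 mM Ro20-1724.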

[15] = molecular target: Beta-2 adrenergic receptor (Homo sapiens) (UniProt P07550); test: Adrenergic beta2 receptor (ADRB2) small molecule agonists, cell-based qHTS assay (AID 1963593); note: potency is the fitted concentration of half-maximal effect;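 for activation: CHO cells stably overexpressing human ADRB2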
Beta-2 adrenergic receptor (Homo sapiens), sequence (P07550 whole entry, looked up): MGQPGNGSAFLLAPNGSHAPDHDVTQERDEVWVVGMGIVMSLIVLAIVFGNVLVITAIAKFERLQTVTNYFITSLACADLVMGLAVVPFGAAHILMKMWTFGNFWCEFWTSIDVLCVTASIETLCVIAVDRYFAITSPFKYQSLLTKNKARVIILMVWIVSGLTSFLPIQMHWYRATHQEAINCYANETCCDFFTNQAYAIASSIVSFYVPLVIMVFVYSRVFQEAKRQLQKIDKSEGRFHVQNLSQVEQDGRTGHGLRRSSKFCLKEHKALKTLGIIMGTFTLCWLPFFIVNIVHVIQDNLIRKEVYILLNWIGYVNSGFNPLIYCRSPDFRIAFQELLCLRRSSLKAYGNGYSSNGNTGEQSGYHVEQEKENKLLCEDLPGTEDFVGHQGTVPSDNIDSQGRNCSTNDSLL
How it was run: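 CHO cells stably over-expressing ADRB2 were plated overnight at 37C, then dosed with compounds plus a stimulation mix containing 100uM IBMX and 25uM Ro-20-1724 for 0.5hr at room temperature. cAMP was measured by HTRF competition, 1hr.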

[16] = molecular target: D(2) dopamine receptor (Homo sapiens) (UniProt P14416); test: Dopamine D2 receptor (DRD2) small molecule agonists, cell-based qHTS assay (AID 1963594); note: nearly all actives have a fitted effect of over 35% in size
How it was run: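 cAMP accumulation in DRD2-HEK293 cells measured by HTRF after 1 h detection; compounds added 10 min before NKH477 (200nM […]) forskolin-analogue stimulation, 30 min at room temperature, with Ro20-1724 present at 0.1 mM final.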

[17] = molecular target: Beta-2 adrenergic receptor (Homo sapiens) (UniProt P07550); test: Adrenergic beta2 receptor (ADRB2) small molecule antagonists, cell-based qHTS assay (AID 1963592); note: series mostly up to about 92 µM; nearly all actives have a fitted effect of over 50% in size
How it was run: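 Assay format: CHO-ADRB2 cells, 18-20hr seeding at 37C/5% CO2, then compound plus 1nM isoproterenol agonist mix for 0.5hr RT. Homogeneous time-resolved fluorescence cAMP detection after 1hr, expressed as 665/615 nm ratio.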

[18] = cAMP Responsive Elements (CRE) small molecule agonists, cell-based qHTS assay (AID 1963590)
How it was run: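 Test agents in DMSO were incubated 3 h at 37 C/5% CO2 with CRE-bla HEK 293T cells seeded 18 h earlier; LiveBLAzer B/G FRET substrate was added and read after 2 h at room temperature.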

[19] = cAMP Responsive Elements (CRE) small molecule antagonists, cell-based qHTS assay (AID 1963591; active = well fitted inhibition curve with a large enough effect in the signal ratio in the repeat runs, not every such curve was filed as active; the % refers to the signal ratio)
How it was run: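 Reporter line CRE-bla HEK 293T in dialyzed-FBS DMEM; cells preincubated 18 h, treated 3 h with compound plus NKH477 (0.25 uM final); LiveBLAzer FRET, 2 h RT.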

[20] = molecular target: 5-hydroxytryptamine receptor 2A (Homo sapiens) (UniProt P28223); test: 5-hydroxytryptamine receptor 2A (HTR2A) small molecule agonists, cell-based qHTS assay (AID 1963587); note: nearly all actives have a fitted effect of over 30% in size
5-hydroxytryptamine receptor 2A (Homo sapiens), sequence (P28223 whole entry, looked up): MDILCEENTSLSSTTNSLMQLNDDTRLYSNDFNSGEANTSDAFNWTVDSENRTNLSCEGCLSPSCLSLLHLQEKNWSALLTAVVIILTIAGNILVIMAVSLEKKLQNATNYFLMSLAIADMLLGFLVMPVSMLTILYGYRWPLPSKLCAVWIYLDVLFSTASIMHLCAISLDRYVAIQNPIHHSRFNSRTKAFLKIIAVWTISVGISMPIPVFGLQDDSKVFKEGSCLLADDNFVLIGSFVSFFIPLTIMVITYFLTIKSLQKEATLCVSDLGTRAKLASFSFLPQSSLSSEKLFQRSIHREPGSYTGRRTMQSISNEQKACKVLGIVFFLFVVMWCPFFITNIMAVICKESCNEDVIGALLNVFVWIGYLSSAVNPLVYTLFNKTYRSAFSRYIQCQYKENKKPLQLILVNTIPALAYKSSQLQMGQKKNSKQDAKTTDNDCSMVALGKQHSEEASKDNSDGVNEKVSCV
How it was run: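 Kinetic calcium-flux fluorescence (2 min, 1 sec intervals) after compound addition in agonist mode. HTR2A-CHO cells were cultured 18 h, then dye-loaded 1 h at 37 C.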

| Structure (SMILES) | Potency [1] | Potency [2] | Potency [3] | outcome [4] | outcome [5] | Potency [6] | Potency [7] | Potency [8] | Potency [9] | Potency [10] | Potency [11] | Potency [12] | Potency [13] | Potency [14] | Potency [15] | Potency [16] | Potency [17] | Potency [18] | Potency [19] | Potency [20] |
| --- | --- | --- | --- | --- | --- | --- | --- | --- | --- | --- | --- | --- | --- | --- | --- | --- | --- | --- | --- | --- |
| COc1ccc2sc(C(=O)Nc3nnn[nH]3)c(OC(C)C)c2c1 | 27.2 µM (active) | 24.2 µM (active) | inactive | inactive | inactive | inactive | inactive | inactive | inactive | inactive | inactive | inactive | inactive | inactive |  |  |  |  |  |  |
| CCN(CC)CCOc1ccc(C(O)(Cc2ccc(Cl)cc2)c2ccc(C)cc2)cc1 (stereo not drawn) | 26.6 µM (active) | inactive | inactive | inactive | inactive | inactive | inactive | inactive | inactive | 19.9 µM (active) | inactive |  |  | inactive | inactive | inactive |  |  |  |  |
| COc1ccc(-c2coc3cc(O)ccc3c2=O)cc1 | inactive | inactive | inactive | inactive | inactive | inactive | inactive | inactive | inactive | inactive | inactive | inactive | inactive | inactive | inactive | inactive | inactive |  |  |  |
| CN(C)CCn1nnnc1SCC1=C(C(=O)O)N2C(=O)[C@@H](NC(=O)Cc3csc(N)n3)[C@H]2SC1 | inactive | inactive | inactive | inactive | inactive | inactive | inactive | inactive | inactive | inactive | inactive | inactive | inactive | inactive |  | inactive | inactive | inactive | inactive |  |
| C#CCN[C@@H]1CCc2ccccc21 | inactive | inactive | inactive | inactive | inactive | inactive | inactive | inactive | inactive | inactive | inactive | inactive | inactive | inactive | 29.8 µM (active) | inactive | inactive | inactive | inactive | inactive |
| CCCCCCCCCC[N+](C)(C)[O-] | inactive | inactive | inactive | inactive | inactive | inactive | inactive | inactive | inactive | inactive | inactive | inactive | inactive | inactive |  | inactive | inactive | inactive | inactive |  |
| CCc1cccc(C)c1N(C(=O)CS(=O)(=O)O)C(C)COC (stereo not drawn) | inactive | inactive | inactive | inactive | inactive | inactive | inactive | inactive | inactive | inactive | inactive |  | inactive | inactive |  | inactive | inactive | inactive | inactive |  |
| O=C(CCC1CCN(Cc2ccccc2)CC1)c1ccc2c(c1)NCCCC2 | inactive | inactive | inactive | inactive | inactive | inactive | inactive | inactive | inactive | inactive | inactive | 3.26 µM (active) | inactive |  |  | inactive | inactive | inactive |  |  |
| CCCCCCCCN | inactive | inactive | inactive | inactive | inactive | inactive | inactive | inactive | inactive | inactive | inactive | inactive | inactive | inactive |  | inactive | inactive | inactive | inactive |  |
| OCCN(CCO)c1cccc(Cl)c1 | inactive | inactive | inactive | inactive | inactive | inactive | inactive | inactive | inactive | inactive | inactive | inactive | inactive | inactive |  | inactive | inactive |  | inactive |  |
| C/C=C(\C)C(=O)OCC/C=C\CC | inactive | inactive | inactive | inactive | inactive | inactive | inactive | inactive | inactive | inactive | inactive | inactive |  | inactive |  | inactive | inactive | inactive | inactive |  |
| Cc1ccc(Cl)cc1Cl | inactive | inactive | inactive | inactive | inactive | inactive | inactive | inactive | inactive | inactive | inactive |  | inactive | inactive |  | inactive | inactive | inactive | inactive |  |
| CC(=O)OCC[N+](C)(C)C | inactive | inactive | 6.01 µM (active) | inactive | inactive | inactive | inactive | inactive | inactive | inactive | inactive |  |  | inactive |  | inactive |  | inactive |  | inactive |
| O=C1CCCCCCCCCCC(=O)OCCO1 | inactive | inactive | inactive | inactive | inactive | inactive | inactive | inactive | inactive | inactive | inactive | inactive | inactive | inactive |  | inactive | inactive |  |  |  |
| CCCCCCCCCCc1ccccc1 | inactive | inactive | inactive | inactive | inactive | inactive | inactive | inactive | inactive | inactive | inactive | inactive | inactive | inactive |  |  | inactive | inactive | inactive |  |
| C=C(C)C(=O)OCCN(C)C | inactive | inactive | inactive | inactive | inactive | inactive | inactive | inactive | inactive | inactive | inactive |  | inactive | inactive |  | inactive | inactive | inactive | inactive |  |
